This is part of a sample that, as a whole, favours compounds with a hit. Of some 83,000 tested, about 20% had one in any assay.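 Assay: single dose, 48 h. Readout: percent growth (0 = no net growth; negative = cell death). Active: <10.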 Values without a mark were called inactive. Active and inactive are the calls of the source.
Tested on: SN12C renal
Experiment: NCI-60 one-dose screen, 48 h (100 = growth as untreated, 0 = no growth, -100 = all killed)
Details: 10 µM unless noted

Row | SMILES | growth
1 | O=Cc1ccc([N+](=O)[O-])s1 | 84.1%
2 | CC(C)(C)n1cc(-c2ccnc(NCCCNS(=O)(=O)c3ccc(F)cc3)c2)c(-c2cccc(F)c2)n1 | 66.5%
3 | O=C1C(Cl)=C(Nc2ccc(O)cc2)C(=O)N1Cc1ccc(Cl)cc1 | 64.9%
4 | COc1cc(CNC(=O)CCCC/C=C/C(C)C)ccc1OCc1nnc(Nc2ccc([N+](=O)[O-])cc2)o1 | 49%
5 | O=C(N/N=C/c1ccc(F)cc1)c1ccc(C(F)(F)F)nc1Nc1cccc(C(F)(F)F)c1 | -12.1% (active)
6 | C=C(C)[C@@H]1CC[C@]2(C(=O)NCCNCCN)CC[C@]3(C)[C@H](CC[C@@H]4[C@@]5(C)C/C(=C/c6ccncc6)C(=O)C(C)(C)[C@@H]5CC[C@]43C)[C@@H]12 | 96.5%
7 | O=C(COc1ccc(-c2nc3ccccc3[nH]2)cc1)N=Nc1c(O)[nH]c2ccc(Cl)cc12 | 83.9%
8 | C/C(=N/O)c1ccc(F)cc1 | 81.4%
9 | COc1ccc(C2=Nc3c/c(=C\c4c(O)[nH]c5ccc(Cl)cc45)ccc3=N2)cc1 | 73.4%
10 | CCOC(=O)c1cnc2ccccc2c1Cl | 102%
11 | CCCc1cc(NC)nc(S(=O)(=O)CC)n1 | 99.1%
12 | COc1ccc(/C=C2\C(=O)N=C3N2NC(c2cc(Br)ccc2O)C=C(C)N3c2ccccc2)cc1 (stereo not given) | 97.6%
13 | O=S(=O)(NCCNc1nccc(-c2c(-c3cccc(F)c3)nc3occn23)n1)c1ccc(Br)cc1 | 78.7%
14 | CCn1cc(C(=O)N/N=C/c2cccs2)c(=O)c2cc(F)c(N3CCNC(C)C3)c(F)c21 (stereo not given) | 70%
15 | Cn1c(=O)c2[nH]c(N/N=C/c3ccccc3Br)nc2n(C)c1=O | 104%
16 | CCCCCCNC(=O)Oc1ccc(/C(=C(/C)Cc2ccc(OC)cc2)c2ccc(OCCCN(C)C)cc2)cc1 | 45.8%
17 | O=C(OCc1ccc2cccc(O)c2n1)N1CCN(C(=O)c2cc3cc(F)ccc3[nH]2)CC1 | -90.8% (active)
18 | CC(=O)[C@@H]1CCC=C2CC[C@]3(C)[C@@H](CC[C@@H]4[C@@]5(C)CCCNC(C)(C)[C@@H]5CC[C@]43C)[C@H]21 | -87.9% (active)
19 | O=c1oc2ccc([N+](=O)[O-])cc2cc1Br | 105%
20 | S=C(Nc1ccc(-c2nc(N3CCOCC3)c3cccn3n2)cc1)Nc1cccnc1 | 28.8%

Row | SMILES | growth
21 | O=C1/C(=C/c2ccc(-c3ccc(Br)cc3)o2)SC(=S)N1CCc1ccc(O)cc1 | 69.6%
22 | CCOC(=O)CSc1ncnc2c1c(-c1ccccc1)c(-c1ccccc1)n2-c1ccc(C)cc1 | 64.3%
23 | CCNc1cc(-c2cccc(OC(F)(F)F)c2)nc2ccc(N3CCCC3)cc12 | 9.26% (active)
24 | CCCCNC(=O)Oc1ccc(/C(=C(/CC)Cc2ccccc2)c2ccc(OCCN3CCCCCC3)cc2)cc1 | 25.8%
25 | COc1ccc(-c2nc3c(c(-c4ccccc4)nn3-c3ccccc3)c(-c3ccc(N4CCOCC4)cc3)c2C#N)cc1 | 97.9%
26 | COc1cc(-c2csc(NC(=O)c3cc(-n4cnc(C)c4)cc(C(F)(F)F)c3)n2)cc(OC)c1OC | 44.1%
27 | COc1cc(CNS(=O)(=O)c2ccc(C)cc2)ccc1OCc1cn(-c2ccc(Br)cc2)nn1 | 105%
28 | Nc1ncnc2c1N=C(c1ccc3c(c1)OCO3)CC(c1ccc([N+](=O)[O-])cc1)N2 (stereo not given) | 84%
29 | COc1ccc(-c2nc3c(c(-c4ccccc4)nn3-c3ccccc3)c(-c3ccc(N4CCN(C)CC4)cc3)c2C#N)cc1 | 93.7%
30 | CCOC(=O)C(=Cc1cccc(Cl)c1)C(=O)OCC | 33.3%
31 | O=C1NC(=O)c2c1c1c3ccccc3ccc1c1[nH]c3ccc(Br)cc3c21 | 9.28% (active)
32 | CC1(c2ccccc2O)NN=C(/N=C/c2cccc([N+](=O)[O-])c2)N1C(Cc1c[nH]c2ccccc12)C(=O)O (stereo not given) | 94.2%
33 | CCOP(=O)(OCC)c1nc(-c2ccccc2)oc1NCc1cccnc1 | 103%
34 | CCOC(=O)c1cn2ncnc(Oc3ccc(NC(=O)NC4CCCCC4)c(Cl)c3)c2c1C | 72.8%
35 | COC(=O)c1cc(-c2ccccc2)[nH]c1N/N=C/c1c(Cl)cccc1Cl | 35.2%
36 | COc1ccc(-c2nnc(-c3ccc4c(c3)nc(-c3ccncc3)n4C3CCCCC3)o2)cc1 | 83.8%
37 | CC(C)(C)c1cc(-c2nc3ccc(N4CCN(S(C)(=O)=O)CC4)cc3[nH]2)cc(C(C)(C)C)c1O | 97.7%
38 | CCCCN1C(=O)/C(=c2\sc3n(c2=O)C2C(NN=3)N(CC)C(=O)N2CC)c2ccccc21 (stereo not given) | 19.3%
39 | N#Cc1nn(-c2cc(=O)[nH]c3ccc(Cl)cc23)c(N)c1C#N | 104%
40 | Cc1ccc(-n2c(=S)[nH]c3sc4c(c3c2=O)CCC(=O)C4)cc1 | 40.3%
